# PubChem BioAssay AID1851 (National Center for Advancing Translational Sciences (NCATS), 2009)
# The campaign covered roughly 16,000 compounds. About 5,700 (36%) were called active. Not shown: some 24% with an inconclusive outcome. The list shows a part of the results. A number with no mark means an inactive call. Calls follow the shape of the dose curve; as a rule, active = well fitted curve in the direction sought with a large enough effect; inconclusive = small, poorly fitted or top-dose-only effect, or effect the other way; inactive = no such curve, though single readings can be large or run the other way.
# Target: Cytochrome P450 1A2 (Homo sapiens) (UniProt P05177)
# Test: Cytochrome panel assay with activity outcomes
# Conditions: recombinant CYP, pro-luciferin dealkylation, luminescence, p450-cyp1a2; series mostly up to 57.1 µM; activity, negative = inhibition: at the top concentration
# % is scaled to controls: 0 for no effect and ±100 for the full control effect.
# Cytochrome P450 1A2 (Homo sapiens), sequence (P05177 whole entry, looked up): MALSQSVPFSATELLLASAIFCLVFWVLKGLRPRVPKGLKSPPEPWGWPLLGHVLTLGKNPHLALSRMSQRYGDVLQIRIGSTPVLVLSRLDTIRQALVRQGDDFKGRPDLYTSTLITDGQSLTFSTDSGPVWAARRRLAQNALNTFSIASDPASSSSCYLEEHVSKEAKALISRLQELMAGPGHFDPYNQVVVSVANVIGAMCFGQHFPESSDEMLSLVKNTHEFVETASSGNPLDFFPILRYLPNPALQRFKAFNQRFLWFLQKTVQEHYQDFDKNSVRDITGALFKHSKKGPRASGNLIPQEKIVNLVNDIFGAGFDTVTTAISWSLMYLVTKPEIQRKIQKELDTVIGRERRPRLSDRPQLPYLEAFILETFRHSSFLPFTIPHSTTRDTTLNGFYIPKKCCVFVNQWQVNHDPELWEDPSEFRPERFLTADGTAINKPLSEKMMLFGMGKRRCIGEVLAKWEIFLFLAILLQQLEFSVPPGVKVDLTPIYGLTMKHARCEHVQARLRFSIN
SMILES,"activity, negative = inhibition",AC50
Cn1ccnc1,4.4%,–
Cn1cc(C(=O)C(=O)N[C@H]2CN3CCC2CC3)c2ccccc21,–,15800 nM (active)
COc1cc(-c2ccc(=O)[nH]n2)ccc1OC(F)F,–,2510 nM (active)
Cc1ccc(S(=O)(=O)N[C@@H](CCCCN)C(=O)CCl)cc1,3.11%,–
O=NN(Cc1ccc(Cl)cc1)[C@@H](C(=O)O)c1ccccc1,–,5010 nM (active)
CS(=O)(=O)O[C@H]1CN2CCC1CC2,-18.7% [at 11.4 µM],–
CSCC[C@@H](N)P(C)(=O)O,-11% [at 11.4 µM],–
C[C@@]12CC[C@H](O)C[C@@H]1CC[C@H]1[C@@H]2C[C@@H](O)[C@]2(C)[C@@H](C3=CC(=O)OC3)CC[C@]12O,-3.8% [at 25.6 µM],–
C[C@@]12CC[C@@H]3[C@H](CCC4=CC(=O)CC[C@]43C)[C@@H]1CC[C@@H]2C(=O)COS(=O)(=O)c1ccc(Br)cc1,-3.63% [at 11.4 µM],–
C=C1C(O)(c2ccccc2)C2CC[N+]1(C)CC2 (stereo unspecified),8.66%,–
C[C@H]1[C@H](NC(=O)/C(=N/OC(C)(C)C(=O)O)c2csc(N)n2)C(=O)N1S(=O)(=O)O (stereo in doubt),-4.29% [at 25.6 µM],–
C[C@H](CN(C)C)C(C#N)(c1ccccc1)c1ccccc1,-3.45% [at 2.29 µM],–
CCS(=O)(=O)Nc1cccc(C(=C2CCCCC2)c2cnc[nH]2)c1,–,316 nM (active)
c1ccc2c([C@@H]3CCN(CCN4CCOCC4)C3)c[nH]c2c1,-9.42% [at 11.4 µM],–
O=C(O)c1ccccc1-c1c2cc(Br)c(=O)cc-2oc2[c]([Hg])c(O)c(Br)cc12,–,15800 nM (active)
COc1ccc(C(=O)c2c(C)n(CCN3CCOCC3)c3cc(I)ccc23)cc1,–,15800 nM (active)
C[C@]12CC[C@@H]3C(=CCc4cc(O)ccc43)[C@@H]1CCC2=O,–,10000 nM (active)
O[C@H](CN1CC1)[C@@H](O)CN1CC1,1.6% [at 11.4 µM],–
O=P(Nc1c(Cl)cccc1Cl)(c1ccccc1)c1nc2c(s1)CCCC2 (stereo unspecified),-1.03%,–

SMILES,"activity, negative = inhibition",AC50
COc1ccc2c3c([nH]c2c1)C(C)=NCC3,–,794 nM (active)
C[N+]1(C)C2CC[C@H]1CC(OC(=O)[C@@H](CO)c1ccccc1)C2 (stereo partly specified),5.51% [at 11.4 µM],–
COc1ccc2cc1Oc1ccc(cc1)C[C@H]1c3cc(c(OC)cc3CCN1C)Oc1c(OC)c(OC)cc3c1[C@@H](C2)N(C)CC3,2.06% [at 2.29 µM],–
COc1ccc2c(c[n+](C)c3c4cc5c(cc4ccc23)OCO5)c1OC,–,10000 nM (active)
CC1=C(C)[N+](=O)C2(O)CCCCC2(C)N1[O-] (stereo unspecified),12.4%,–
C[C@H](Br)C(=O)c1ccc2cc(Br)c3ccccc3c2c1,–,158 nM (active)
Cc1c2cc[n+](CCN3CCCCC3)cc2c(C)c2c1[nH]c1ccc(O)cc12,–,2510 nM (active)
COc1ccc(-n2nc(C(F)(F)F)cc2-c2ccc(Cl)cc2)cc1,–,501 nM (active)
C[N+]1(C)CCc2cc3c(cc2[C@@H]1[C@@H]1OC(=O)c2c1ccc1c2OCO1)OCO3,-11.3%,–
CC1(C)[C@@H]2CC[C@]1(C)CN(CCC[N+](C)(C)C)C2,-6.81% [at 2.29 µM],–
O=C(Oc1ccccc1)N1CCC2(CCN(Cc3ccccc3)CC2)CC1,-8.29%,–
CCc1cc2c(nc1CC)CCN(CC/C(C)=N/OC)C2,-0.582% [at 11.4 µM],–
CN1CCN(c2cc(N3CCCC3)c([N+](=O)[O-])cc2F)CC1,–,355 nM (active)
CCOCCN1CCC(OC(C)=O)C(C)C1 (stereo unspecified),-3.38%,–
CC(C)CN1CCC2(CC1)CCN(C(=O)Oc1ccccc1)CC2,14.7%,–
COCCNC(=S)NC1CC2CCCC(C1)N2Cc1cccs1 (stereo unspecified),0.311%,–
C=CCN1CC[C@]23c4c5ccc(O)c4O[C@@H]2/C(=N/NC(=O)c2ccccc2)CC[C@@]3(O)[C@H]1C5,-11.8%,–
N[C@@H](Cc1ccccc1)P(=O)(O)O,-13.6% [at 11.4 µM],–
COc1ccc(C[C@H]2c3cc(OC)c(OC)cc3CCN2C)cc1OC,-15.9% [at 25.6 µM],–

SMILES,"activity, negative = inhibition",AC50
O=C(C[C@H](c1ccccc1)c1c(O)c2ccccc2oc1=O)c1ccccc1,-12.6% [at 2.29 µM],–
c1ccc(CCN2CCOCC2)nc1,-3% [at 2.29 µM],–
COc1cccc2c1[C@H](CO)N1[C@H](C#N)[C@@H]3C[C@H](C(=O)O)[C@@H]([C@@H]1C2)N3C,-21% [at 2.29 µM],–
C[C@]1(C(=O)O)[C@@H]2CC[C@@H](O2)[C@@]1(C)C(=O)O,5.07%,–
CC[C@H](C(=O)[C@H](C)[C@H](O)[C@H](C)CCc1ccc(C)c(O)c1C(=O)O)[C@H]1O[C@](CC)([C@@H]2CC[C@@](O)(CC)[C@H](C)O2)C[C@H]1C,1.36% [at 25.6 µM],–
CCCN(CCC)[C@@H]1CCc2cccc(O)c2C1,–,inactive
CC(C)[C@@]1(NC(=O)[C@@H]2C[C@H]3c4cccc5[nH]cc(c45)C[C@@H]3N(C)C2)O[C@]2(O)[C@H]3CCCN3C(=O)[C@H](Cc3ccccc3)N2C1=O,-7.15% [at 25.6 µM],–
NCC#Cc1ccccc1,–,3160 nM (active)
Cc1ccc(N(C)C(=O)Oc2cccc3ccc(C)nc23)cc1,–,12600 nM (active)
CC(=O)O[C@H]1C[C@@H](O[C@@H]2[C@H](C)O[C@H](O[C@@H]3[C@H](C)O[C@H](O[C@@H]4CC[C@@]5(C)[C@@H](CC[C@]6(C)[C@]5(C)C[C@H](O)[C@]5(C)[C@@H](C7=CC(=O)OC7)CC[C@@]56O)C4)C[C@@H]3O)C[C@@H]2O)O[C@@H](C)[C@H]1O[C@H]1O[C@@H](CO)[C@@H](O)[C@@H](O)[C@@H]1O,0.0883% [at 25.6 µM],–
Nc1nc2[nH]c(=O)cnc2c(=O)[nH]1,2.71%,–
CC[C@@H]1[C@@H]2C[C@H]3[C@H]4N(C)c5ccccc5[C@@]45C[C@@H]([C@@H]2[C@@H]5O)N3[C@H]1O,-7.35% [at 25.6 µM],–
C[n+]1c(/C=C\c2ccc(O)c3ncccc23)[se]c2ccccc21,-22.7% [at 2.29 µM],–
CN1CCc2cc3c(cc2[C@@H]1O)OCO3,-10.2% [at 25.6 µM],–
CNC(=S)NC1CC2CCCC(C1)N2CC(C)C (stereo unspecified),8.76%,–
Cc1nc(-c2ccc(-c3ccc(C(=O)N4CCc5cc6c(cc54)C4(CCN(C)CC4)CO6)cc3)c(C)c2)no1,5.55%,–
C[C@]12CCC3c4ccc(OCC(=O)O)cc4CCC3C1CCC2=O (stereo partly specified),0.71% [at 2.29 µM],–
c1ccc(CN2CCN(Cc3ccc4c(c3)OCCO4)CC2)cc1,-22.8%,–
